Compound activity as filed in PubChem BioAssay.
Only some compounds are listed: those with a hit (about 2.3% of all), similar ones and a draw of the others.
LGR2 inh: blocks bursicon-induced cAMP signaling via Drosophila LGR2 | HEK293 LGR2, CRE-luciferase, bursicon-stimulated, 4 h | inhibition, % at 9.99 µM | 0.35% of 380,000 active | AID 720647;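 active = drop in luminescence signal, shown as inhibition above about 50% in the replicate tests, limit read from the data, passing the limit was not always enough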;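 note: agonist challenge used bursicon conditioned medium at about half maximal strength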
SENP7 block: inhibitors of human SENP7 protease; Q9BQF6; recombinant SENP7, Z-RLRGG-aminoluciferin luminescence, 40 min; inhibition, % at 5 µM; 1.5% of 330,000 active;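 active = inhibition above about 50% at the single test dose, limit read from the data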
Target sequence (Q9BQF6 706-1050 limits assumed): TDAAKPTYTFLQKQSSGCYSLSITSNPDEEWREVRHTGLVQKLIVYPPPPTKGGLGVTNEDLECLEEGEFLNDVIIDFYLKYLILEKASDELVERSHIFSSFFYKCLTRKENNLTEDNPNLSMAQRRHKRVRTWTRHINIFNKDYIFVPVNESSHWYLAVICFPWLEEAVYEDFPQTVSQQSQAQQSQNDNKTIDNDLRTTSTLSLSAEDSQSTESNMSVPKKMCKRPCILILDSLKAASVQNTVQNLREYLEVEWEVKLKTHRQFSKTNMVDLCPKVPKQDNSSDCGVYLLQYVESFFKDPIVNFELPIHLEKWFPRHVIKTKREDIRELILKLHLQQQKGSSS
HSP90 refold inh: inhibitors of HSP90 luciferase refolding in rabbit reticulocyte lysate; luciferase refolding luminescence, 3 h; inhibition, % at 5.6 µM; 0.91% of 290,000 active; AID 1789;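 active = inhibition above the screen-wide mean plus 3 SD, computed separately per campaign, cut at about 16% in these data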;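 note: inhibitors lower the luminescence because luciferase stays unfolded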
SENP8 block-1: inhibitors of human SENP8 protease; Q96LD8; purified SENP8, Z-RLRGG-aminoluciferin cleavage, luminescence; inhibition, % at 10 µM; 1.2% of 330,000 active; AID 2540; in the data active = inhibition above about 50%
SENP6 inh: SENP6 protease inhibition. inhibition, % at 10 µM. 1.8% of 330,000 active. Q9GZR1. AID 2599. Recombinant SENP6 catalytic domain, aminoluciferin luminescence;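 active = inhibition above about 50% at the single tested dose, limit read from the data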
SENP8 block-2: inhibitors of human SENP8 protease | Q96LD8 | recombinant SENP8, Nedd8 substrate fluorescence | inhibition, % at 20 µM | 0.64% of 360,000 active | AID 602440; in the data active = inhibition mostly above about 40%, no sharp cut-off; inactive = mostly below about 27%
SENP8 confirm: confirmation of human SENP8 protease inhibitors; shares compounds with SENP7 block; Recombinant SENP8, Z-RLRGG-aminoluciferin luminescence, 60 min; 40% of 6,200 active; inhibition, % at 12.5 µM;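 active = mean inhibition across replicates above about 50%, limit read from the data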
SENP6 confirm: confirmation of human SENP6 protease inhibitors; shares compounds with SENP7 block; recombinant SENP6, Z-RLRGG-aminoluciferin luminescence; inhibition, % at 12.5 µM; 58% of 6,200 active
SENP7 conf: confirmation of human SENP7 protease inhibitors. shares compounds with SENP7 block. recombinant SENP7, Z-RLRGG-aminoluciferin luminescence, 40 min. inhibition, % at 12.5 µM. 69% of 6,200 active. AID 488917
Casp3 select: inhibits human caspase-3 in SENP selectivity test; shares compounds with SENP7 block; purified caspase-3, Z-DEVD-aminoluciferin luminescence, 60 min; inhibition, % at 12.5 µM; 60% of 6,200 active;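 active = mean inhibition above about 50%, limit read from the data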
Target sequence (P42574 28-227 limits assumed): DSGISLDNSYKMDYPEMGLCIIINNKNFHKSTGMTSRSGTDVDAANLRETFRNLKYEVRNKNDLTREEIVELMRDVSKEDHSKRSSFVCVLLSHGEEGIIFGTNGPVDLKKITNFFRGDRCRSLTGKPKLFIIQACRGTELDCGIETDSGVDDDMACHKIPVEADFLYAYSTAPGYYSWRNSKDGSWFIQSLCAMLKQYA
Luc interf: counter-screen for SENP inhibitors: luminescence interference | shares compounds with SENP7 block | Pre-incubated SENP8/Z-RLRGG-aminoluciferin, luciferase luminescence interference | inhibition, % at 12.5 µM | 39% of 6,200 active | AID 488919;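 active = mean inhibition above about 50% when retested at one dose, limit read from the data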
Hits are given with their value; - = inactive; . = no result given.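 Rule for the calls, unless noted: active = mean inhibition above about 50% in the one-dose retest (limit read from the data); inactive = the rest.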

SMILES	LGR2 inh	SENP7 block	HSP90 refold inh	SENP8 block-1	SENP6 inh	SENP8 block-2	SENP8 confirm	SENP6 confirm	SENP7 conf	Casp3 select	Luc interf
CN1c2ccsc2C(O)=C(C(=S)Nc2ccc(F)c(Cl)c2)S1(=O)=O	.	-	-	-	61.3	-	-	-	-	-	-
C[C@@H]1CN([C@@H](C)CO)C(=O)c2cc(NC(=O)Nc3ccc(C(F)(F)F)cc3)ccc2O[C@@H](C)CCCCO[C@H]1CN(C)Cc1ccc(Cl)c(Cl)c1	-	.	.	.	.	.	.	.	.	.	.
Cc1ccc(S(=O)(=O)N(C)C[C@H]2Oc3ccc(NC(=O)NC4CCCCC4)cc3C(=O)N([C@@H](C)CO)C[C@@H]2C)cc1	-	.	.	.	.	.	.	.	.	.	.
Clc1cc(Cl)c(OCc2nc(-c3ccccn3)no2)cc1Cl	.	81	-	81	61	-	-	-	96	52	-
COc1ccc2c(c1)CCC/C2=N/OC(=O)c1ccccc1OC	.	-	-	-	-	-	.	.	.	.	.
O=C(NNC(=O)c1ccccc1[N+](=O)[O-])c1cnccn1	-	82.5	-	-	-	-	-	-	-	-	-
COc1ccc(CONc2ncnc3nonc23)cc1[N+](=O)[O-]	-	-	-	55	70	-	-	50	83	70	62
CC(C)CCN1C(=O)c2ccc(C(=O)Nc3ccc(O)cc3C(=O)O)cc2C1=O	-	-	-	-	-	-	.	.	.	.	.
Cc1ccc(/C=N/OC(=O)c2nn(C)cc2Cl)cc1	-	66	-	50	66	-	-	-	62	-	-
O=C([C@@H]1[C@@H](CO)[C@@H]2Cn3c(ccc(-c4ccc(F)cc4)c3=O)[C@H]1N2)N1CCCCC1	-	.	.	.	.	.	.	.	.	.	.
Cc1ccnc(Nc2nc(-c3ccc(O)c(O)c3)cs2)c1	-	-	-	-	-	-	.	.	.	.	.
N#C/C(=C(/O)CSc1ccccn1)c1nc2ccccc2s1	-	-	-	-	-	-	.	.	.	.	.
NS(=O)(=O)c1ccc(N=Nc2c(O)ccc3ccccc23)cc1	-	-	-	-	-	-	.	.	.	.	.
Cc1cccc(NC(=S)c2nc3ccccc3s2)c1	.	90	-	84	65	-	62	83	90	74	-
C[C@H](NC(=O)C[C@@H]1C[C@H]2c3cc(NS(C)(=O)=O)ccc3O[C@H]2[C@H](CO)O1)c1ccccc1	-	.	.	.	.	.	.	.	.	.	.
COc1cc(/C=N/Nc2nncc3ccccc23)cc(OC)c1OC	-	78	-	59	70	-	77	75	94	82	71
O=C(Nc1ccc(O)cc1)C1CCCO1 (stereo not drawn)	.	59.9	-	-	-	-	-	-	-	-	-
C[C@H](CO)N1C[C@H](C)[C@H](CN(C)Cc2ccc(C(=O)O)cc2)OCCCC[C@H](C)Oc2ccc(NC(=O)c3ccccc3)cc2C1=O	-	.	.	.	.	.	.	.	.	.	.
CCN(CC)c1ccc(/C=N/NC(=O)c2ccoc2C)c(O)c1	-	100	-	94	98	-	96	98	103	-	-
COCC(=O)N1C[C@H]2[C@@H](c3ccccc31)[C@@H](CO)N2C(=O)C1CCCCC1	-	.	.	.	.	.	.	.	.	.	.
C/C=C/c1ccc([C@H]2[C@@H](CN(C)C(=O)C3CC3)N(C(=O)C3CC3)[C@H]2CO)cc1	-	.	.	.	.	.	.	.	.	.	.
Cc1[nH]n(-c2ccc([N+](=O)[O-])cc2)c(=O)c1C=NCCN1CCN(C(=O)c2ccccc2)CC1	.	89.9	-	69.7	88.4	-	-	-	-	67.1	59.3
CCCCS/C(N)=N/N=C/c1cc(C)ccc1O	.	-	-	-	-	-	.	.	.	.	.
C/C(=N/NC(=O)c1cc2ccccc2cc1O)C1C(=O)c2ccccc2C1=O	.	63	-	96	94	-	95	99	97	81	-
COc1ccc(/C=N/OCC(=O)Nc2nc3ccccc3s2)cc1	-	54	-	53	78	-	-	-	-	-	-
SMILES	LGR2 inh	SENP7 block	HSP90 refold inh	SENP8 block-1	SENP6 inh	SENP8 block-2	SENP8 confirm	SENP6 confirm	SENP7 conf	Casp3 select	Luc interf
C[C@@H]1CN([C@@H](C)CO)C(=O)c2cc(NC(=O)CCC(F)(F)F)ccc2O[C@H]1CN(C)Cc1ccccc1	-	.	.	.	.	.	.	.	.	.	.
CN(C)C(=O)C[C@H]1C=C[C@@H](NC(=O)C2CC2)[C@H](CO)O1	-	.	.	.	.	.	.	.	.	.	.
Cc1occc1C(=O)N/N=C/c1cccc2ccccc12	-	92	-	89	90	-	56	88	100	89	-
O=C(Nc1ccc2c(c1)OCCO2)c1ccc2ccccc2n1	-	65	-	54	-	-	-	66	90	56	-
C#CCOCCOCCOCCNc1nc(N2CCN(C(=O)[C@H](Cc3cc4ccccc4[nH]3)n3cc([C@@H](N)C(C)CC)nn3)CC2)nc(N2CCN(C(=O)[C@H](CCCCN)n3cc([C@@H](N)CO)nn3)CC2)n1 (stereo partly drawn)	.	-	-	-	-	.	.	.	.	.	.
O=[N+]([O-])c1ccc(S(=O)(=O)N/N=C/c2ccc3c(c2)OCO3)cc1	-	-	-	-	-	-	.	.	.	.	.
COc1ccc2oc(C(=O)Nc3nc4ccccc4[nH]3)c(C)c2c1	-	92.9	-	58.3	78.2	-	-	-	95.0	84.5	58.2
COc1ccccc1NC(=O)N(C)C[C@@H]1OCc2ccccc2-c2c(n(C)c3ccccc23)C(=O)N([C@@H](C)CO)C[C@H]1C	-	.	.	.	.	.	.	.	.	.	.
CCOc1ccc2nc(N3CCCCCC3)sc2c1	-	62	-	-	55	-	51	55	84	50	57
O=C(NCc1ccc(Cl)cc1)N1CCc2ccccc2C1	-	-	-	-	-	-	.	.	.	.	.
O=C(Nc1ccccc1)Nc1ccc(F)cc1F	-	69.6	-	-	66.7	-	59.4	56.2	82.1	67.3	-
O=[N+]([O-])c1ccc2nc(N3CCCC3)sc2c1	-	-	-	-	-	-	.	.	.	.	.
Cn1cccc1C(=O)C(=O)Nc1cc(Cl)cc(Cl)c1	.	94	-	67	73	-	-	53	88	58	-
N#CC(Cc1cccs1)c1nc2ccccc2[nH]1 (stereo not drawn)	-	.	.	.	.	-	.	.	.	.	.
CCOC(=O)c1sc(NC(=O)Nc2cccc(Cl)c2)cc1C	-	-	-	-	-	-	.	.	.	.	.
CCOc1c(OC(C)=O)ccc(/C=C/c2ccc3cccc(OC(C)=O)c3n2)c1[N+](=O)[O-]	-	-	-	-	-	-	.	.	.	.	.
c1ccc(Cn2c(-c3ccco3)nc3nc4ccccc4nc32)cc1	.	52	-	75	89	-	-	82	96	82	-
Cc1ccc(NC(=O)CC2C(=O)NC3CCCCC3N2C(=O)c2ccc(F)cc2)cc1C (stereo not drawn)	.	-	-	-	54	-	-	-	-	-	-
